Assay results from publication PMC7862700, “An all-to-all approach to the identification of sequence-specific readers for epigenetic DNA modifications on cytosine”.

Molecular target: SPI1 (Homo sapiens, UniProt P17947 1-270)
Test: DAPPL (digital affinity profiling via proximity ligation, sequencing); 10 mM Tris-HCl pH 7.5, 50 mM NaCl, 1 mM DTT, 4% glycerol, room temperature, 30 min; GST-TFs on glutathione beads, 16-mer random dsDNA library, 0.1% formaldehyde crosslink after washing; high values mean tight binding
Details: protein: recombinant; tags: N-terminal GST; dsDNA, one strand shown
Procedure, shortened: (§1)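 Yeast served to express human transcription factors as GST fusions, which were then captured on glutathione beads and labelled with DNA barcodes. Pooled with a tag-only sample, they were incubated with 200 nmole of a 16-mer random double-stranded DNA library for 30 min at room temperature in Tris/NaCl/DTT/glycerol buffer, washed, crosslinked with 0.1% formaldehyde, ligated by proximity, amplified by PCR and sequenced. Dividing each hexamer's read frequency for a factor by its frequency for the tag-only sample gives the binding signal.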

Sequence | binding signal
TGGACC | 1.1 fold enrichment (6-mer frequency, TF over GST control)
TGCTGC | 1.11 fold enrichment (6-mer frequency, TF over GST control)
GCCCAC | 1.07 fold enrichment (6-mer frequency, TF over GST control)
TTGGTC | 1.08 fold enrichment (6-mer frequency, TF over GST control)
TTGCCG | 1.12 fold enrichment (6-mer frequency, TF over GST control)
TGGTCA | 1.05 fold enrichment (6-mer frequency, TF over GST control)
AAAGCG | 1.53 fold enrichment (6-mer frequency, TF over GST control)
GGGTTC | 1.11 fold enrichment (6-mer frequency, TF over GST control)
CATACG | 1.06 fold enrichment (6-mer frequency, TF over GST control)
CCGATG | 1.08 fold enrichment (6-mer frequency, TF over GST control)
ATGCCG | 1.13 fold enrichment (6-mer frequency, TF over GST control)
CCACCT | 1.11 fold enrichment (6-mer frequency, TF over GST control)
GCGCGC | 1.05 fold enrichment (6-mer frequency, TF over GST control)
GTCCCA | 1.13 fold enrichment (6-mer frequency, TF over GST control)
TGGTGC | 1.12 fold enrichment (6-mer frequency, TF over GST control)
ACATGG | 1.14 fold enrichment (6-mer frequency, TF over GST control)
GTCTTG | 1.01 fold enrichment (6-mer frequency, TF over GST control)
ATGGTG | 1.07 fold enrichment (6-mer frequency, TF over GST control)
ACCACC | 1.1 fold enrichment (6-mer frequency, TF over GST control)
TGCCAA | 1.12 fold enrichment (6-mer frequency, TF over GST control)
GCTGCC | 1.06 fold enrichment (6-mer frequency, TF over GST control)
ACGTTG | 1.08 fold enrichment (6-mer frequency, TF over GST control)
CCATGC | 1.01 fold enrichment (6-mer frequency, TF over GST control)
GTTGAT | 1.12 fold enrichment (6-mer frequency, TF over GST control)
AAGGGT | 1.05 fold enrichment (6-mer frequency, TF over GST control)
GTCTAC | 1.12 fold enrichment (6-mer frequency, TF over GST control)
CATCGC | 1.06 fold enrichment (6-mer frequency, TF over GST control)
GGTTTT | 1.24 fold enrichment (6-mer frequency, TF over GST control)

Molecular target: SPIB (Homo sapiens, UniProt Q01892 1-262)
Sequence (Q01892 whole entry): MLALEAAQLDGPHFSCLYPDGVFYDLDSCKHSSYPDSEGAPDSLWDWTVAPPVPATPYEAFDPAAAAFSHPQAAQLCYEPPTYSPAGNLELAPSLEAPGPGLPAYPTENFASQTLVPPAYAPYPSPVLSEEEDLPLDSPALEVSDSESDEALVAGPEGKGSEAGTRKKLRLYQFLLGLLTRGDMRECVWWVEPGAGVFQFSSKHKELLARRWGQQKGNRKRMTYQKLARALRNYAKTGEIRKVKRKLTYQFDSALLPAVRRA
Test: as above
Details: protein: recombinant; tags: N-terminal GST; dsDNA, one strand shown
Procedure, shortened: as §1

Sequence | binding signal
TGGACC | 1.02 fold enrichment (6-mer frequency, TF over GST control)
TGCTGC | 1.07 fold enrichment (6-mer frequency, TF over GST control)
CCACAC | 1.04 fold enrichment (6-mer frequency, TF over GST control)
CGGCCT | 1.02 fold enrichment (6-mer frequency, TF over GST control)
GCCCAC | 1.12 fold enrichment (6-mer frequency, TF over GST control)
TTGGTC | 1.05 fold enrichment (6-mer frequency, TF over GST control)
CATCCA | 1 fold enrichment (6-mer frequency, TF over GST control)
TTGCCG | 1.12 fold enrichment (6-mer frequency, TF over GST control)
TGGTCA | 1.07 fold enrichment (6-mer frequency, TF over GST control)
AGCAAC | 1.08 fold enrichment (6-mer frequency, TF over GST control)
AAAGCG | 1.1 fold enrichment (6-mer frequency, TF over GST control)
GGGTTC | 1.09 fold enrichment (6-mer frequency, TF over GST control)
CCGATG | 1.2 fold enrichment (6-mer frequency, TF over GST control)
ATGCCG | 1.17 fold enrichment (6-mer frequency, TF over GST control)
CCACCT | 1.07 fold enrichment (6-mer frequency, TF over GST control)
GCGCGC | 1.18 fold enrichment (6-mer frequency, TF over GST control)
CGCCCG | 1.2 fold enrichment (6-mer frequency, TF over GST control)
TCAACA | 1.01 fold enrichment (6-mer frequency, TF over GST control)

Sequence | binding signal
ACCACA | 1.04 fold enrichment (6-mer frequency, TF over GST control)
GTCCCA | 1.06 fold enrichment (6-mer frequency, TF over GST control)
TGGTGC | 1.06 fold enrichment (6-mer frequency, TF over GST control)
ACATGG | 1.04 fold enrichment (6-mer frequency, TF over GST control)
GTCTTG | 1.04 fold enrichment (6-mer frequency, TF over GST control)
ATGGTG | 1.01 fold enrichment (6-mer frequency, TF over GST control)
ACCACC | 1.18 fold enrichment (6-mer frequency, TF over GST control)
TGCCAA | 1.11 fold enrichment (6-mer frequency, TF over GST control)
GCTGCC | 1.03 fold enrichment (6-mer frequency, TF over GST control)
GCCCCA | 1 fold enrichment (6-mer frequency, TF over GST control)
CCGCTG | 1.07 fold enrichment (6-mer frequency, TF over GST control)
ACGTTG | 1.02 fold enrichment (6-mer frequency, TF over GST control)
GTTGAT | 1.1 fold enrichment (6-mer frequency, TF over GST control)
AAGGGT | 1.04 fold enrichment (6-mer frequency, TF over GST control)
GTCTAC | 1.03 fold enrichment (6-mer frequency, TF over GST control)
CATCGC | 1.1 fold enrichment (6-mer frequency, TF over GST control)
GGTTTT | 1.05 fold enrichment (6-mer frequency, TF over GST control)

Molecular target: T1, ELK3 (Homo sapiens, UniProt P41970 1-407)
T1 sequence: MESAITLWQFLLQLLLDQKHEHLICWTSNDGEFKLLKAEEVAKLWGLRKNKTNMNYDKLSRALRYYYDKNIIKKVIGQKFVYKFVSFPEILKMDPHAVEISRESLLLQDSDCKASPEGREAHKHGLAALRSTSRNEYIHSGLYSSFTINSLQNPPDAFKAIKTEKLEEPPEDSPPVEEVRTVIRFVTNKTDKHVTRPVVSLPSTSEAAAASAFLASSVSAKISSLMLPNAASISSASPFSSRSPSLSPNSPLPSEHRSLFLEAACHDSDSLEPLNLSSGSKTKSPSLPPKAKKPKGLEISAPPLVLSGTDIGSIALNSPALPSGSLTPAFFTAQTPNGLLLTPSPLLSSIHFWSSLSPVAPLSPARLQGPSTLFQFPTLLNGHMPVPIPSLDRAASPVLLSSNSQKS
Test: as above
Details: protein: recombinant; tags: N-terminal GST; dsDNA, one strand shown
Procedure, shortened: as §1

Sequence | binding signal
TGCTGC | 1.08 fold enrichment (6-mer frequency, TF over GST control)
CCACAC | 1.11 fold enrichment (6-mer frequency, TF over GST control)
CGGCCT | 1.13 fold enrichment (6-mer frequency, TF over GST control)
GCCCAC | 1.03 fold enrichment (6-mer frequency, TF over GST control)
TTGGTC | 1.11 fold enrichment (6-mer frequency, TF over GST control)
TTGCCG | 1.07 fold enrichment (6-mer frequency, TF over GST control)
AAAGCG | 1.08 fold enrichment (6-mer frequency, TF over GST control)
CATACG | 1.12 fold enrichment (6-mer frequency, TF over GST control)
ATGCCG | 1.07 fold enrichment (6-mer frequency, TF over GST control)
CCACCT | 1.06 fold enrichment (6-mer frequency, TF over GST control)
GCGCGC | 1.01 fold enrichment (6-mer frequency, TF over GST control)
CGCCCG | 1.15 fold enrichment (6-mer frequency, TF over GST control)
TCAACA | 1.06 fold enrichment (6-mer frequency, TF over GST control)
ACCACA | 1.14 fold enrichment (6-mer frequency, TF over GST control)
GTCCCA | 1.18 fold enrichment (6-mer frequency, TF over GST control)
ACATGG | 1.09 fold enrichment (6-mer frequency, TF over GST control)
GTCTTG | 1.17 fold enrichment (6-mer frequency, TF over GST control)
ATGGTG | 1.02 fold enrichment (6-mer frequency, TF over GST control)
ACCACC | 1.21 fold enrichment (6-mer frequency, TF over GST control)
TGCCAA | 1.05 fold enrichment (6-mer frequency, TF over GST control)
GCTGCC | 1.05 fold enrichment (6-mer frequency, TF over GST control)
GCCCCA | 1.1 fold enrichment (6-mer frequency, TF over GST control)
ACGTTG | 1.01 fold enrichment (6-mer frequency, TF over GST control)
CCATGC | 1.04 fold enrichment (6-mer frequency, TF over GST control)
GTCTAC | 1.06 fold enrichment (6-mer frequency, TF over GST control)
CATCGC | 1.23 fold enrichment (6-mer frequency, TF over GST control)
GGTTTT | 1.04 fold enrichment (6-mer frequency, TF over GST control)

Molecular target: T2, FEV (Homo sapiens, UniProt Q99581 1-238)
T2 sequence: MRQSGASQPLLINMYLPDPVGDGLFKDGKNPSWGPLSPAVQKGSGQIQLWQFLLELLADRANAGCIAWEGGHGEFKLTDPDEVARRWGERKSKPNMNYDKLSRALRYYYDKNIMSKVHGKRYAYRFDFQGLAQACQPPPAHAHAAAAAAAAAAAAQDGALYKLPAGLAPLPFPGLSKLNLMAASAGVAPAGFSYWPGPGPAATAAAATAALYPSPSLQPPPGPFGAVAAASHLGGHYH
Test: as above
Details: protein: recombinant; tags: N-terminal GST; dsDNA, one strand shown
Procedure, shortened: as §1

Sequence | binding signal
TGGACC | 1.17 fold enrichment (6-mer frequency, TF over GST control)
TGCTGC | 1.15 fold enrichment (6-mer frequency, TF over GST control)
CCACAC | 1.11 fold enrichment (6-mer frequency, TF over GST control)
CGGCCT | 1.17 fold enrichment (6-mer frequency, TF over GST control)
GCCCAC | 1.12 fold enrichment (6-mer frequency, TF over GST control)
TTGGTC | 1.04 fold enrichment (6-mer frequency, TF over GST control)
TTGCCG | 1.12 fold enrichment (6-mer frequency, TF over GST control)
AGCAAC | 1.08 fold enrichment (6-mer frequency, TF over GST control)
AAAGCG | 1.06 fold enrichment (6-mer frequency, TF over GST control)
